PAD4 FP inh: inhibitors of human PAD4 | 330,000 tested, 0.41% active | Q9UM07 | recombinant PAD4, RCA probe fluorescence polarization | inhibition, % at 6.36 µM | AID 485272;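 active = percent inhibition above a cutoff equal to the mean of all tested compounds plus 3 SD, cut at about 15% in these data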;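 note: 0% = PAD4 with RCA probe and DMSO and 100% = probe without PAD4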
pPAFAH inh: pPAFAH (human) enzyme inhibition. recombinant pPAFAH, FP-rhodamine probe fluorescence polarization. inhibition, % at 3.39 µM. 330,000 tested, 1.5% active;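 active = inhibition above the mean inhibition across the screen plus 3 SD, cut at about 25% in these data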;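 note: inhibitors block binding of the rhodamine activity-based probe so polarization drops; 0% = enzyme with DMSO and 100% = wells lacking pPAFAH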
Target sequence (Q13093 whole entry, looked up): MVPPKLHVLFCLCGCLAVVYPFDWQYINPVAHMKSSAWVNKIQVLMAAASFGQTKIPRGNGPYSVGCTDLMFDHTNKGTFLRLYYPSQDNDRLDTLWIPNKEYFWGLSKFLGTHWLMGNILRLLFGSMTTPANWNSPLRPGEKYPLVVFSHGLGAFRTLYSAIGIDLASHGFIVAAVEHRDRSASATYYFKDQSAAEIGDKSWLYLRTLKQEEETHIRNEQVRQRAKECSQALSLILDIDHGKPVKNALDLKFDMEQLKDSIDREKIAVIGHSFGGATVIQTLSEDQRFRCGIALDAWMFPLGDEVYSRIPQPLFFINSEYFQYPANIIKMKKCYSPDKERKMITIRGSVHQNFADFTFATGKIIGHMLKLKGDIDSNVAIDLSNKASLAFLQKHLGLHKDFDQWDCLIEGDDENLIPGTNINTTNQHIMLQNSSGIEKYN
GSTO1 inh: GSTO1 inhibition, counter-screen for RBBP9 inhibitors; P78417; recombinant GSTO1, activity-based probe fluorescence polarization; inhibition, % at 5.96 µM; 300,000 tested, 1.1% active; AID 1974;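 active = inhibition above the campaign mean inhibition plus 3 SD, cut at about 35% in these data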;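 note: 0% = GSTO1-1 with DMSO and 100% = wells lacking GSTO1-1 enzyme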
PME-1 primary: blocks human protein phosphatase methylesterase 1; Q9Y570; recombinant PME-1, FP-Rh probe fluorescence polarization; inhibition, % at 5.9 µM; 320,000 tested, 0.53% active; AID 2130;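 active = inhibition above the campaign mean of all compounds plus 3 SD, cut at about 26% in these data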;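 note: competitive labeling of PME-1 active site by serine hydrolase directed probe; 0% = PME-1 with DMSO and 100% = wells lacking PME-1 enzyme; inhibitors block probe labeling so polarization falls and inhibition rises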
Fam108B counter: Fam108B inhibition, counter-screen for RBBP9 inhibitors. 300,000 tested, 0.33% active. recombinant Fam108B, FP-Rh probe fluorescence polarization. AID 1947. inhibition, % at 9.51 µM;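 active = inhibition above the screen mean inhibition plus 3 SD, computed separately per campaign, cut at about 18% in these data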;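 note: inhibitors lower polarization as less probe binds the enzyme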
The depositor's hits bear a star; x = no result shown. A selection: hits, their analogues and other compounds. The true share with any hit is near 2.3%.

SMILES | PAD4 FP inh | pPAFAH inh | GSTO1 inh | PME-1 primary | Fam108B counter
CNc1ccc(Br)cc(C(=O)/C=C/c2cccc(OC)c2OC)c1=O | -3 | 20 | 32 | 5 | 10
CCc1ccc(NC(=O)C2CCN(S(=O)(=O)c3ccc4[nH]c(=O)ccc4c3)CC2)cc1 | -2 | 2 | -5 | -13 | -8
C/C(=N\NC(=O)c1ccc(C)cc1C)c1ccc2c(c1)OCO2 | 3 | 0 | 3 | 4 | 8
Cc1ccc(NS(=O)(=O)c2ccc(C(=O)N3CCN(c4ccccn4)CC3)cc2)cc1 | -2 | 25* | 1 | 6 | 4
CS(=O)(=O)c1sc(C#N)c2c1C(=O)CC(c1ccccc1)C2 (centres undefined) | 9 | -4 | -67 | -14 | -11
O=C(COC(=O)CSc1ccc(Cl)cc1)Nc1ccc2[nH]c(=O)[nH]c2c1 | -1 | 12 | x | x | x
CCN1CCN(c2cc(C)c3cc(NC(=O)c4cc(OC)cc(OC)c4)ccc3n2)CC1 | -3 | 29* | -8 | 5 | 4
COc1ccc(C(=O)c2c(C)c3cc(C)ccc3n2CC(O)CN2CCOCC2)cc1 (centres undefined) | -6 | 9 | 1 | 6 | -2
FC(F)(F)c1ccc(Cl)c(N/N=C/c2ccc(N3CCOCC3)s2)c1 | -1 | 8 | 4 | 11 | 6
CCC(C)N=C1SCC(C)(/C=N/O)S1 (centres undefined) | -1 | -4 | 15 | 6 | 6
CCN(CC)C(=O)NCc1c(C)cc(C)cc1C | -5 | 3 | 4 | 3 | -1
O=C(c1ccccc1)N1CCC(CC2CC(c3cccc(Br)c3)=NO2)(C(=O)NCC2CCCCC2)CC1 (centres undefined) | -4 | 26* | 1 | -3 | -3
Cc1ncc(CN=Cc2ccc(Cl)cc2)c(N)n1 | -3 | 6 | 9 | -2 | 4
Cc1ccc2c(c1)N(C(=O)CSc1nncn1C)C(C)(C)c1ssc(=S)c1-2 | 13 | 4 | -4 | 7 | 6
Cc1nc(N2CCCCC2)sc1C(=O)c1ccc(SCCO)c([N+](=O)[O-])c1 | 1 | 27* | 1 | 6 | 1
O=C(Nc1cc(Cl)ccc1-n1cncn1)c1cc(F)c(F)c(F)c1F | -4 | 3 | -7 | 4 | -2
O=[N+]([O-])c1ccc(N2CCN(S(=O)(=O)c3ccccc3)CC2)cc1 | 3 | 3 | 1 | 4 | 0
COC(=O)c1sc(-c2ccc(C(C)(C)C)cc2)cc1NC(=O)CSCC(=O)O | 0 | 32* | -9 | -2 | -9
Cc1ccc(C(=O)N/C(=C\c2ccc(-c3ccccc3[N+](=O)[O-])o2)C(=O)NCCCN2CCOCC2)cc1 | -11 | 10 | 36* | 12 | 3
O=C(COC(=O)C1=COCCO1)NCc1ccc(Cl)cc1 | -5 | 1 | -4 | 0 | 0
CCN(c1cccc2ccccc12)S(=O)(=O)c1cccs1 | -2 | 6 | x | x | x
COCCn1c(SCC(=O)N2CCOCC2)nnc1-c1ccco1 | 5 | 8 | 1 | -5 | -2
Cc1ccc2[nH]c(O)c(N=NC(=O)c3ccc(NS(=O)(=O)c4cccs4)cc3)c2c1 | -5 | 26* | -9 | 52* | 18
N=C1/C(=C\c2coc3ccc(O)cc3c2=O)C(=O)N=C2SC=CN12 | -12 | 26* | 57* | 0 | 9
Cn1c(N)c(C(=O)COC(=O)c2cc(S(=O)(=O)N3CCOCC3)ccc2F)c(=O)n(C)c1=O | 0 | 8 | x | x | x
SMILES | PAD4 FP inh | pPAFAH inh | GSTO1 inh | PME-1 primary | Fam108B counter
Oc1ccccc1N=Nc1nc(-c2ccccc2)c(-c2ccccc2)[nH]1 | -6 | 11 | -12 | 35* | 17
COc1ccc(-n2cc(-c3ccccc3)c3c(N4CCOCC4)ncnc32)cc1 | -2 | 17 | -2 | 4 | 6
CCn1c(SCC(=O)NC2CC2)nnc1-c1ccc(F)cc1 | -5 | -1 | 1 | 2 | 0
NC(=O)c1ccc(NC(=O)CN2C(=O)NC3(CCCCCCC3)C2=O)cc1 | -2 | 26* | x | x | x
Cc1ccc(S(=O)(=O)Nc2ccc(NC(=O)c3ccc(F)cc3)cc2)cc1 | 0 | 30* | 0 | -2 | -2
NCCCC[C@H]1NC(=O)[C@H](CCC(=O)O)NC(=O)c2cc([N+](=O)[O-])cc(I)c2OCC[C@@H](C(N)=O)NC1=O | 0 | 33* | -227 | -9 | -2
O=C(CC1SC(=O)N(c2ccccc2)C1=O)Nc1ccc(Cl)cc1 (centres undefined) | -11 | 22 | -64 | -1 | -3
Cc1cc(C)c(NC(=O)CN2CCN3CCCC3C2)c(C)c1 (centres undefined) | -2 | 11 | 3 | 1 | 2
Cc1oc2cc(O)ccc2c(=O)c1Oc1ccc2ccccc2c1 | 2 | 0 | 37* | -6 | 0
O=C(Oc1cccc(Oc2ccccc2)c1)N1CCOCC1 | 2 | 25* | -3 | 4 | 4
Cc1ccc(-c2ccc(OC(=O)c3ccc(=O)[nH]c3)c(C)c2)cc1 | -7 | 3 | 6 | 6 | 0
CCCCOc1ccc(C2OC34CCCCC3C(C#N)(C#N)C2(C#N)C(=N)O4)cc1 (centres undefined) | 15 | 24 | 25 | 22 | 13
O=C(CSc1nnc(Cc2cccs2)n1-c1ccc(Cl)cc1)NCc1ccc2c(c1)OCO2 | 0 | 25* | 5 | 2 | 2
Cc1ccc(SCc2[nH]nc3c2C(c2ccc(C)o2)C(C#N)=C(N)O3)cc1 (centres undefined) | 13 | 0 | 37* | 10 | 0
CC1CCCCC1NC(=O)COC(=O)c1c2c(nc3ccccc13)/C(=C/c1ccco1)CC2 (centres undefined) | -1 | 31* | 18 | 16 | 12
O=C(NCC1CCCO1)c1cccc(S(=O)(=O)Nc2ccc(F)cc2)c1 (centres undefined) | -1 | 25* | x | -1 | x
CCOC(=O)CSc1nc2ccc(N3CCOCC3)cc2c(=O)n1Cc1ccc2c(c1)OCO2 | 3 | 32* | 19 | 4 | 5
COc1ccccc1Nc1ccc(NS(=O)(=O)c2ccc(C(C)=O)cc2)cc1 | -1 | 34* | 17 | 6 | 3
N#Cc1nc(COc2ccccc2F)oc1NCCCn1ccnc1 | 0 | -2 | 36* | -2 | 2
CC(C)(c1ccccc1)c1ccc(OCCN2CCOCC2)cc1 | 7 | 27* | -2 | -3 | -4
COc1cc(/C=C(\NC(C)=O)C(=O)N2CCCCC2)ccc1OC(C)=O | 1 | 2 | 8 | -6 | 1
Cn1cccc1CC(=O)N/N=C/C=C/c1ccco1 | 0 | 27* | 7 | -2 | 1
O=[N+]([O-])c1cc(/C=N/n2c(-c3cccnc3)n[nH]c2=S)ccc1Cl | 7 | 12 | 51* | 3 | 9
